Inconclusive results are not listed. Calls of active or inactive are those of the source. Calls follow the shape of the dose curve; as a rule, active = well fitted inhibition curve with a large enough effect; inconclusive = small, poorly fitted or top-dose-only effect; inactive = flat fitted curve, though single readings scatter.
Experiments:
CRL-7250 = normal cell line; experiment: Cytotoxic Profiling of Annotated Libraries Using Quantitative High-Throughput Screening (AID 1296008); settings: Five cell lines viability, CellTiter-Glo ATP luminescence, 48-72 h; active compounds read low; as to max response: % is scaled to controls: 0 for no effect and ±100 for the full control effect
Summary of the method: (§1)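 Compounds were pin-transferred onto cells and incubated 48 or 72 hr at 37 degree Celsius, 95% humidity. CellTiter-Glo was added, plates sat 10 min at room temperature, then ATP-coupled luminescence was imaged as the viability read-out.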

HEK293 = experiment: as above; settings: Five cell lines viability, CellTiter-Glo ATP luminescence, 48-72 h; active compounds read low
Summary of the method: as §1

HaCat [1] = experiment: as above; settings: Five cell lines viability, CellTiter-Glo ATP luminescence, 48-72 h; active compounds read low
Summary of the method: as §1

KB-3-1 = experiment: as above; settings: Five cell lines viability, CellTiter-Glo ATP luminescence, 48-72 h, active compounds read low
Summary of the method: as §1

NIH3T3 = experiment: as above; settings: Five cell lines viability, CellTiter-Glo ATP luminescence, 48-72 h; active compounds read low
Summary of the method: as §1

HACAT [2] = experiment: qHTS assay to identify novel small-molecules to repurpose for Merkel cell carcinoma treatment (AID 1296009); settings: MCC and control cell lines, CellTiter-Glo viability, 72 h; at 44.8 µM (top of the series) unless noted
Summary of the method: (§2)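 Viability readout: ATP luminescence (CellTiter-Glo) after 72 hr drug exposure at 37 degree celsius. Dose-response format was 8 points for NPC and 11 points for MIPE; data normalized to in-plate controls.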

MCC-13 = experiment: as above; settings: MCC and control cell lines, CellTiter-Glo viability, 72 h; series mostly up to 46 µM
Summary of the method: as §2

MKL-1 = experiment: as above; settings: MCC and control cell lines, CellTiter-Glo viability, 72 h; series mostly up to 46 µM
Summary of the method: as §2

P94_40 = experiment: qHTS profiling for inhibitors of Plasmodium falciparum proliferation (AID 504749); also: potency is read from the fitted curve at half-maximal effect; settings: P. falciparum in erythrocytes, SYBR Green DNA, 72 h; series mostly up to 28.7 µM
Summary of the method: (§3)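 Quantitative HTS: compounds pinned into medium, infected erythrocytes added (0.3% parasitemia, 2.5% hematocrit), 72 h culture at 37 C under 5% CO2. Saponin/Triton lysis with SYBR Green I, overnight RT, then fluorescence read.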

PAD = experiment: as above; settings: P. falciparum in erythrocytes, SYBR Green DNA, 72 h; series mostly up to 28.7 µM
Summary of the method: as §3

PC15 = experiment: as above; settings: P. falciparum in erythrocytes, SYBR Green DNA, 72 h; series mostly up to 28.7 µM
Summary of the method: as §3

PC26 = experiment: as above; settings: P. falciparum in erythrocytes, SYBR Green DNA, 72 h; series mostly up to 28.7 µM
Summary of the method: as §3

PC49 = experiment: as above; settings: P. falciparum in erythrocytes, SYBR Green DNA, 72 h; series mostly up to 28.7 µM
Summary of the method: as §3

SC27B = experiment: as above; settings: P. falciparum in erythrocytes, SYBR Green DNA, 72 h; series mostly up to 28.7 µM
Summary of the method: as §3

TAB109 = experiment: as above; settings: P. falciparum in erythrocytes, SYBR Green DNA, 72 h; series mostly up to 28.7 µM
Summary of the method: as §3

TAB113 = experiment: as above; settings: P. falciparum in erythrocytes, SYBR Green DNA, 72 h; series mostly up to 28.7 µM
Summary of the method: as §3

TAB165 = experiment: as above; settings: P. falciparum in erythrocytes, SYBR Green DNA, 72 h; series mostly up to 28.7 µM
Summary of the method: as §3

W2 = experiment: as above; settings: P. falciparum in erythrocytes, SYBR Green DNA, 72 h; series mostly up to 28.7 µM
Summary of the method: as §3

HEK293T = experiment: qHTS assay to identify novel small-molecules to repurpose for Merkel cell carcinoma treatment (AID 1296009); settings: MCC and control cell lines, CellTiter-Glo viability, 72 h; at 44.8 µM (top of the series) unless noted
Summary of the method: as §2

MCC-26 = experiment: as above; settings: MCC and control cell lines, CellTiter-Glo viability, 72 h; series mostly up to 46 µM
Summary of the method: as §2
Also: nearly all actives have a fitted effect of over 60% in size.

CO[C@@]1(NC(=O)C(C(=O)O)c2ccc(O)cc2)C(=O)N2C(C(=O)O)=C(CSc3nnnn3C)CO[C@@H]21 (stereo partly specified)
inactive: max response (CRL-7250) -2.58% | max response (HEK293) 1.05% | outcome (HaCat [1]) | max response (KB-3-1) 4.1% | max response (NIH3T3) -2.47% | outcome (HACAT [2]) | outcome (MCC-13) | outcome (MKL-1)

Nc1ccc(S(=O)(=O)c2ccc(N)cc2)cc1
inactive: Potency (P94_40) | Potency (PAD) | Potency (PC15) | Potency (PC26) | Potency (PC49) | Potency (SC27B) | Potency (TAB109) | Potency (TAB113) | Potency (TAB165) | Potency (W2) | max response (CRL-7250) 2.75% | outcome (HEK293) | max response (HaCat [1]) 2.48% | max response (KB-3-1) -3.79% | max response (NIH3T3) 3.17% | outcome (HEK293T) | outcome (MCC-13) | outcome (MCC-26) | outcome (MKL-1)

Cc1ccc(S(=O)(=O)NC(=O)NC2CCCCCCC2)cc1
inactive: Potency (P94_40) | Potency (PAD) | Potency (PC15) | Potency (PC26) | Potency (PC49) | Potency (SC27B) | Potency (TAB109) | Potency (TAB113) | Potency (TAB165) | Potency (W2) | max response (CRL-7250) -5.06% | max response (HEK293) 4.09% | outcome (HaCat [1]) | max response (KB-3-1) 0.148% | max response (NIH3T3) 3.55% | outcome (HACAT [2]) | outcome (MCC-13) | outcome (MKL-1)

COC(=O)N/N=C/c1c[n+]([O-])c2ccccc2[n+]1[O-]
inactive: max response (CRL-7250) 4.42% | outcome (HEK293) | max response (HaCat [1]) -20.3% | max response (KB-3-1) -2.23% | max response (NIH3T3) -11.1% | outcome (HEK293T) | outcome (MCC-13) | outcome (MCC-26) | outcome (MKL-1)

CC(=O)N[C@H]1[C@H]([C@H](O)[C@H](O)CO)OC(C(=O)O)=C[C@@H]1N=C(N)N
inactive: max response (CRL-7250) -5.6% | max response (HEK293) 1.78% | outcome (HaCat [1]) | max response (KB-3-1) 6.48% | outcome (NIH3T3) | outcome (HACAT [2]) | outcome (MCC-13) | outcome (MKL-1)

C/C(=C(\CCO)SS/C(CCO)=C(\C)N(C=O)Cc1cnc(C)nc1N)N(C=O)Cc1cnc(C)nc1N
inactive: outcome (CRL-7250) | max response (HEK293) -0.967% | outcome (HaCat [1]) | max response (KB-3-1) -5.06% | max response (NIH3T3) -2.04% | outcome (HACAT [2]) | outcome (MCC-13) | outcome (MKL-1)

C1CCN2C[C@@H]3C[C@@H](CN4CCCC[C@@H]34)[C@H]2C1
inactive: outcome (CRL-7250) | max response (HEK293) -9.35% | outcome (HaCat [1]) | max response (KB-3-1) 4.47% | max response (NIH3T3) 3.41% | outcome (HACAT [2]) | outcome (MCC-13) | outcome (MKL-1)

Cc1cc(-n2nc3ccc(Cl)cc3n2)c(O)c(C(C)(C)C)c1
inactive: Potency (PC15) | Potency (PC26) | Potency (PC49) | Potency (SC27B) | Potency (W2) | max response (CRL-7250) -3.44% | max response (HEK293) 4.97% | outcome (HaCat [1]) | max response (KB-3-1) 6.34% | max response (NIH3T3) 3.2% | outcome (HACAT [2]) | outcome (MCC-13) | outcome (MKL-1)

O=C(Cn1ccnc1[N+](=O)[O-])NCCO
inactive: Potency (P94_40) | Potency (PAD) | Potency (PC15) | Potency (PC26) | Potency (PC49) | Potency (SC27B) | Potency (TAB109) | Potency (TAB113) | Potency (TAB165) | Potency (W2) | max response (CRL-7250) 1.72% | outcome (HEK293) | max response (HaCat [1]) 0.0021% | max response (KB-3-1) 0.623% | max response (NIH3T3) 4.22% | outcome (HEK293T) | outcome (MCC-13) | outcome (MCC-26) | outcome (MKL-1)

OCCN1C[C@H](O)[C@@H](O)[C@H](O)[C@H]1CO
inactive: max response (CRL-7250) 0.57% | outcome (HEK293) | max response (HaCat [1]) -0.066% | max response (KB-3-1) 4.48% | max response (NIH3T3) -3.52% | outcome (HEK293T) | outcome (MCC-13) | outcome (MCC-26) | outcome (MKL-1)

Nc1c2c(nc3c1CCC3)CCCC2
inactive: outcome (CRL-7250) | max response (HEK293) -2.02% | outcome (HaCat [1]) | max response (KB-3-1) -0.45% | max response (NIH3T3) 0.339% | outcome (HACAT [2]) | outcome (MCC-13) | outcome (MKL-1)
active: Potency (P94_40) 11.2 µM | Potency (TAB165) 11.2 µM

Cn1cc(C(=O)[C@@H]2CCc3nc[nH]c3C2)c2ccccc21
inactive: outcome (CRL-7250) | max response (HEK293) 3.07% | outcome (HaCat [1]) | max response (KB-3-1) -12.7% | max response (NIH3T3) -0.574% | outcome (HACAT [2]) | outcome (MCC-13) | outcome (MKL-1)

CC(=O)Oc1cccc(O)c1
inactive: Potency (P94_40) | Potency (PAD) | Potency (PC15) | Potency (PC26) | Potency (PC49) | Potency (SC27B) | Potency (TAB109) | Potency (TAB113) | Potency (TAB165) | Potency (W2) | max response (CRL-7250) 2.6% | max response (HEK293) 2.67% | outcome (HaCat [1]) | max response (KB-3-1) -9.73% | outcome (NIH3T3) | outcome (HACAT [2]) | outcome (MCC-13) | outcome (MKL-1)

CCc1nnc(NS(=O)(=O)c2ccc(N)cc2)s1
inactive: Potency (P94_40) | Potency (PAD) | Potency (PC15) | Potency (PC26) | Potency (PC49) | Potency (SC27B) | Potency (TAB109) | Potency (TAB113) | Potency (TAB165) | Potency (W2) | max response (CRL-7250) 4.08% | max response (HEK293) -0.578% | outcome (HaCat [1]) | max response (KB-3-1) 7.07% | max response (NIH3T3) 3.74% | outcome (HACAT [2]) | outcome (MCC-13) | outcome (MKL-1)

COc1ccc(-c2cc(=O)c3c(O)cc(O[C@@H]4O[C@H](CO[C@@H]5O[C@@H](C)[C@H](O)[C@@H](O)[C@H]5O)[C@@H](O)[C@H](O)[C@H]4O)cc3o2)cc1O
inactive: max response (CRL-7250) -26.4% | outcome (HEK293) | max response (HaCat [1]) -10.9% | max response (KB-3-1) -15.8% | max response (NIH3T3) -0.449% | outcome (HEK293T) | outcome (MCC-13) | outcome (MCC-26) | outcome (MKL-1)

C[C@@H](N)C(=O)O
inactive: Potency (P94_40) | Potency (PAD) | Potency (PC15) | Potency (PC26) | Potency (PC49) | Potency (SC27B) | Potency (TAB109) | Potency (TAB113) | Potency (TAB165) | Potency (W2) | max response (CRL-7250) 0.494% | outcome (HEK293) | max response (HaCat [1]) -6.96% | max response (KB-3-1) -23.1% | max response (NIH3T3) -0.0264% | outcome (HEK293T) | outcome (MCC-13) | outcome (MCC-26) | outcome (MKL-1)

Source: PubChem BioAssay (NCATS)
